The source made the active and inactive calls. The rule behind the calls is not given here.
target: Estrogen receptor (Homo sapiens) (UniProt P03372); assay: ERalpha ligand binders by competition, primary screen, cell-based, Cos7 ERalpha-GFP, flow cytometry (AID 1211); conditions: fluorescent ligand competition, at 10 µM, stronger effect = higher value;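 note: 0% = DMSO vehicle wells and 100% = no E2-Alexa633 signal left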
Sequence (P03372 whole entry, looked up): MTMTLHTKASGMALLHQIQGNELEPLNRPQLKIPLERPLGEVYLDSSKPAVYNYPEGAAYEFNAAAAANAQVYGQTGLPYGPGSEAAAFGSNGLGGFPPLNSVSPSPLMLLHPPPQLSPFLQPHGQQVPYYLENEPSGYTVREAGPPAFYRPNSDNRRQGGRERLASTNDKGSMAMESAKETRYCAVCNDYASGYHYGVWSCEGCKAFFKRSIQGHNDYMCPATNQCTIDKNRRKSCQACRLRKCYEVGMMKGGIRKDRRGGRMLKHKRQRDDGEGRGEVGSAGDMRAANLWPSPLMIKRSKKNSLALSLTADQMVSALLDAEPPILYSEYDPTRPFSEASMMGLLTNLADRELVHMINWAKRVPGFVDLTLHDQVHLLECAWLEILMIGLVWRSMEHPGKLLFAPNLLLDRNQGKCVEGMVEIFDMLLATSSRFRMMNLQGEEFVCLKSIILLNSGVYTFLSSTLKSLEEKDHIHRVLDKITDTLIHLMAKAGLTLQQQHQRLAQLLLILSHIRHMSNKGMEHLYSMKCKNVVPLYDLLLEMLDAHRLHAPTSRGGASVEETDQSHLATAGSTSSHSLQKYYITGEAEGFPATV

Row | Structure (SMILES) | inhibition of ligand binding
1 | CC(=O)c1ccc2c(c1)C1C(Cl)C(Sc3ccccc3[N+](=O)[O-])CC1C(c1ccccc1)N2 (stereo not drawn) | 69% (active)
2 | COc1ccc(C2(CN)CCCC2)cc1OC | 2% (inactive)
3 | O=C(O)c1ccc2c(c1)C1C(Cl)C(Sc3ccccc3[N+](=O)[O-])CC1C(c1cccc([N+](=O)[O-])c1)N2 (stereo not drawn) | 0% (inactive)
4 | CCNCC1(c2ccc(OC)c(OC)c2)CCCC1 | 17% (inactive)
5 | COc1ccc(CC2NCCc3cc(OC)c(OC)cc32)cc1OC (stereo not drawn) | 7% (inactive)
6 | CC1(C)CC(CCNCc2ccc3c(c2)OCO3)(Cc2ccccc2)CCO1 (stereo not drawn) | 0% (inactive)
7 | COc1cc2c(cc1OC)CC(C)(C)NC2 | 3% (inactive)
8 | CC(=O)c1ccc2c(c1)C1C(Cl)C(Sc3ccccc3[N+](=O)[O-])CC1C(c1ccccc1[N+](=O)[O-])N2 (stereo not drawn) | 79% (active)
9 | O=C1C2CCN(CC2)C1Cc1ccc(O)cc1 (stereo not drawn) | 0% (inactive)
10 | COc1ccc(Cn2c(N)c(C(=O)NCc3ccco3)c3nc4ccccc4nc32)cc1 | 26% (inactive)
11 | O=C(O)c1cccc2c1NC(C(=O)O)C1CC(Sc3ccccc3[N+](=O)[O-])C(Cl)C21 (stereo not drawn) | 0% (inactive)
12 | N=c1c[n+](CCc2ccc(O)cc2)[n-]o1 | 7% (inactive)
13 | Cc1ccc(S(=O)(=O)Cc2ccc(C(=O)N3CCC4(CC3)OCCO4)o2)cc1 | 31% (inactive)
14 | CCOc1ccccc1N1C(=O)NC(=O)C(CCc2ccncc2)(CCc2ccncc2)C1=O | 59% (inactive)
15 | C[C@H]1CCC[C@@H](O)CCC/C=C/c2cc(O)cc(O)c2C(=O)O1 | 67% (active)
16 | Cc1ccc2c(c1Cl)NC(C(=O)O)C1CC(Sc3ccccc3[N+](=O)[O-])C(Cl)C21 (stereo not drawn) | 0% (inactive)
17 | COc1ccc(C2(CN)CCCC2)cc1 | 21% (inactive)
18 | O=C(O)c1cccc2c1NC(c1cccc([N+](=O)[O-])c1)C1CC(Sc3ccccc3[N+](=O)[O-])C(Cl)C21 (stereo not drawn) | 62% (inactive)
19 | CC(=O)c1ccc2c(c1)C1C(Cl)C(Sc3ccccc3[N+](=O)[O-])CC1C(C(=O)O)N2 (stereo not drawn) | 0% (inactive)
20 | COc1ccc2[nH]cc(CCN=C(N)N)c2c1 | 1% (inactive)
21 | NC(=O)c1ccc(N=Nc2c(O)[nH]c(=O)[nH]c2=O)cc1 | 28% (inactive)

same assay, conditions: fluorescent ligand competition, binding inhibition, at 0.1 µM, stronger effect = higher value

Row | Structure (SMILES) | inhibition of ligand binding [%]
22 | CC(=O)c1ccc2c(c1)C1C(Cl)C(Sc3ccccc3[N+](=O)[O-])CC1C(c1ccccc1[N+](=O)[O-])N2 (stereo not drawn) | 38
23 | COc1ccc(Cn2c(N)c(C(=O)NCc3ccco3)c3nc4ccccc4nc32)cc1 | 45
24 | O=C(O)c1cccc2c1NC(C(=O)O)C1CC(Sc3ccccc3[N+](=O)[O-])C(Cl)C21 (stereo not drawn) | 1
25 | Cc1ccc(S(=O)(=O)Cc2ccc(C(=O)N3CCC4(CC3)OCCO4)o2)cc1 | 24
26 | CCOc1ccccc1N1C(=O)NC(=O)C(CCc2ccncc2)(CCc2ccncc2)C1=O | 24
27 | C[C@H]1CCC[C@@H](O)CCC/C=C/c2cc(O)cc(O)c2C(=O)O1 | 74
28 | NC(=O)c1ccc(N=Nc2c(O)[nH]c(=O)[nH]c2=O)cc1 | 14

Reference: PubChem BioAssay AID1211 (NMMLSC, 2008)
